Cruzain Triton: blocks cruzain activity in presence of Triton detergent | hit rate 0.43% among 200,000 | Potency, µM, usual class: inhibitors | AID 1478 | P25779 | purified cruzain, Z-FR-AMC fluorescence, 0.01% Triton; further: nearly all actives have a fitted effect of over 40% in size
Target sequence (P25779 123-467 limits assumed): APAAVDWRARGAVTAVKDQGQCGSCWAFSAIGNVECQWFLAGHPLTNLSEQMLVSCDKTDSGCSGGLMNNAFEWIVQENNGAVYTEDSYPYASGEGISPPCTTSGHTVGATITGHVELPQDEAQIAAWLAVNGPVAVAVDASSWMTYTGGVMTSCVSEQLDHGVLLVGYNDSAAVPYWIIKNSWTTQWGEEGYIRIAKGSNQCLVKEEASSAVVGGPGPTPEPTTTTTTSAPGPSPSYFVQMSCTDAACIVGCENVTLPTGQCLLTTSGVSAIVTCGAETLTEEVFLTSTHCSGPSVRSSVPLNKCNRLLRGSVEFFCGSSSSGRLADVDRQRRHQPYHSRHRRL
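In this qHTS format, compounds are incubated with 1.5 nM cruzain for 15 min at room temperature before 2 uM Z-FR-AMC is added. Release of AMC is followed at 360/450 nm, and progress is taken as the 60 s fluorescence difference.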
Cruzain noTriton: blocks cruzain activity in detergent-free assay. P25779. purified cruzain, Z-FR-AMC fluorescence, no detergent. Potency, µM, actives largely listed as inhibitors. hit rate 2.3% among 200,000. AID 1476; further: nearly all actives have a fitted effect of over 40% in size
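Purified cruzain at 1.5 nM, pre-incubated 15 min with compound at room temperature in 100 mM sodium acetate pH 5.5, 5 mM DTT, 0.00005% Triton X-100. Reaction started with 2 uM Z-FR-AMC; AMC fluorescence increase over 60 s gives rate.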
Each line names hits and unclear results; the compound was inactive in the other large screens. An excerpt weighted towards active compounds, which were near 2.6% of everything screened. The call rests on the fitted dose curve; in most records, active means well fitted curve in the direction sought with a large enough effect; inconclusive means small, poorly fitted or top-dose-only effect, or another doubt; inactive means no such curve, though single readings can be large; an effect the other way counts as inactive or inconclusive.

Cc1ccc(-n2c(=O)c3oc4ccccc4c3n(Cc3ccccc3F)c2=O)cc1C	none
O=C(Cc1ccccc1)NCCC1=CCCCC1	none
COc1cccc(Nc2nc(-c3ccc4c(c3)OCCO4)cs2)c1	Cruzain noTriton 25µM
O=C(O)/C=C\C(=O)Nc1ccc2c(c1)-c1ccccc1C2	none
O=S(=O)(c1ccc(-n2cnnn2)cc1)N1CCN(c2cccc(C(F)(F)F)c2)CC1	Cruzain noTriton inconclusive
CCOC(=O)C1CCN(C(=O)Cn2ncc3c4ccccc4n(Cc4ccccc4F)c3c2=O)CC1	Cruzain noTriton inconclusive
COc1cc(OC)c(/C=N/NC(N)=S)cc1Br	Cruzain Triton 0.18µM, Cruzain noTriton 0.25µM
CCc1cc(=O)oc2cc(C)c(CN3CCCC3)c(O)c12	none
O=C(NCCc1cn2ccsc2n1)C1CCCCC1	Cruzain noTriton 12.6µM
O=C(NCc1ccco1)c1ccc2c(=O)n(CCC3=CCCCC3)c(=O)[nH]c2c1	Cruzain noTriton 16µM
COc1cccc(/C=C2\N=C(c3c(-c4ccccc4)noc3C)OC2=O)c1OC	none
CC(C)c1ccc(NC(=O)COc2nnc(-c3cccs3)c(-c3cccs3)n2)cc1	none
CC(NC(=O)COC(=O)CCc1ccc(S(=O)(=O)N2CCOCC2)cc1)C1CC2CCC1C2 (stereo not drawn)	Cruzain noTriton inconclusive
Cc1cccc(Cn2cc3c(=O)n(CC(=O)Nc4ccc(C)c(F)c4)nc-3c3cc(F)ccc32)c1	none
C=CCSc1nnc(CSc2nc3sc4c(c3c(=O)[nH]2)CCCC4)n1-c1ccccc1	none
COc1ccc(NCc2nnc(SCC(=O)Nc3nc(-c4ccccc4)cs3)n2-c2ccccc2)cc1	Cruzain noTriton 25.1µM
Cc1cc(-c2nnc3n2N=C(c2ccc(-c4ccccc4)cc2)CS3)n[nH]1	Cruzain noTriton 25.1µM
Cc1ccc2ccc3cc(C(=O)N4CCN(c5ccccc5F)CC4)nc3c2[nH]1	none
CC(=O)Nc1ccc(C2=NN(Cc3nnc(-c4ccccc4)o3)C(=O)SC2)cc1	Cruzain noTriton inconclusive
CCCN(CCC)C(=O)c1nn(C)c2c1CSc1ccc(C)cc1-2	none
COc1cccc(N2CC(NC(=O)c3ccco3)CC2=O)c1 (stereo not drawn)	none
CNC(=S)N/N=C/c1cc(C)n(-c2ccc(Cl)c(Cl)c2)c1C	Cruzain noTriton 32µM
COc1ccc(C(=O)Nc2ccc(-n3nncc3-c3ccc(OC)c(OC)c3)cc2)cc1	none
O=C(Cn1c(=O)n(Cc2ccco2)c(=O)c2ccccc21)Nc1ccc(Cl)cc1Cl	none
CC(C)c1ccc(NC(c2nnc(-c3ccccc3)o2)c2ccc(F)cc2Cl)cc1 (stereo not drawn)	none
CCc1ccc(-c2[nH]c3c(c2-c2c(-n4cccc4)n(C)c(=O)n(C)c2=O)c(=O)n(C)c(=O)n3C)cc1	none
Cn1cc(-c2cc3n(n2)CCC(=O)N3CCCC(=O)Nc2ccccc2F)c2ccccc21	Cruzain noTriton inconclusive
Cc1ccc(-c2cc(N)n3nc(-c4ccc(C)cc4)cc3n2)cc1	Cruzain noTriton inconclusive
COc1ccc(-c2noc(-c3ccccc3OCC(=O)Nc3ccc(C(C)=O)cc3)n2)cc1	none
O=C(Cn1c2ccccc2c(=O)c2ccccc21)N/N=C/c1cc([N+](=O)[O-])ccc1N1CCCCCC1	Cruzain noTriton 6.3µM
COC(=O)c1c(-c2cccs2)csc1NC(=O)COc1ccccc1	none
Cc1ccc2c(c1)N(C(=O)CCC(=O)NCc1cccs1)CC(C)O2 (stereo not drawn)	none
N#CCCn1c(=O)c(-c2ccc(F)cc2)nc2cnc(N3CCNCC3)nc21	Cruzain Triton inconclusive
CCC1=Nc2cc(C(=O)N3CCC(C)CC3)ccc2Sc2ccc(C)cc21	none
Cc1ccc(OCC(=O)Nc2ccccc2C(=O)OCc2cc(=O)n3ccsc3n2)cc1	none
O=C1SCC(c2ccc(Cl)cc2Cl)=NN1Cc1nnc(-c2ccccc2)o1	Cruzain noTriton 16µM
O=[N+]([O-])c1cc(S(=O)(=O)C(F)(F)F)ccc1Sc1nc2ccccc2s1	Cruzain noTriton 25.1µM
CCCCNC(=O)c1ccc2c(c1)NC(=O)C(CS(=O)(=O)Cc1ccc(F)cc1Cl)N2 (stereo not drawn)	none
CNC(=O)c1cc2c(=O)n3cc(C)ccc3nc2n(C(C)C)c1=N	Cruzain Triton 28µM, Cruzain noTriton inconclusive
O=S(=O)(c1ccccc1)N1CCC2(CCCN(c3ccccc3)C2)CC1	none
CN(C)c1cccc(C(=O)Nc2ccc(-c3nc4ccccc4s3)cc2)c1	none
O=C(CSc1oc(-c2ccc(F)cc2)nc1S(=O)(=O)c1ccc(Cl)cc1)c1ccccc1	Cruzain noTriton 32µM
Nc1nc(-c2ccco2)nc(N2CCCCC2)n1	none
CCn1ccc2cc(S(=O)(=O)N3CCC(C(=O)NCCc4ccc(SC)cc4)CC3)ccc21	none
CN(C)CC/C=C1/c2ccccc2Sc2c(O)cc(Cl)cc21	Cruzain noTriton 25.1µM
O=C1c2cccc(O)c2C(=O)c2c(O[C@@H]3O[C@H](CO)[C@@H](O)[C@H](O)[C@@H]3O)cccc21	none
CCCN1CCN(CCCNC(=O)c2cc3c(s2)-c2c(C)cccc2OC3)CC1	Cruzain Triton 18µM, Cruzain noTriton inconclusive
O=C(Nc1nc(-c2ccccc2)c(C(=O)c2ccccc2)s1)c1ccc(S(=O)(=O)N2CCCCC2)cc1	Cruzain noTriton 7.94µM
C=CCn1c(SCC(=O)N2CC(=O)Nc3ccccc32)nc2scc(-c3cccs3)c2c1=O	Cruzain noTriton 10µM
COc1ccc(C(=O)Nc2cc(C(C)C)c(O)c(S(=O)(=O)c3ccc(Cl)cc3)c2C)cc1	Cruzain noTriton inconclusive
COc1ccc(-n2c(C)cc(-c3csc(N)n3)c2C)cc1	Cruzain noTriton 20µM
COCCN1CN(S(=O)(=O)c2ccccc2)c2nc3ccccc3nc21	none
C=CCn1c(-c2ccccc2)c[nH]c1=S	none
Cc1cccc(CN2CCC(CNC(=O)Cn3ncc4c([nH]c5ccc(C)cc54)c3=O)CC2)c1	none
O=C(NC1(C(F)(F)F)C(=O)Nc2c1c(=O)[nH]c(=O)n2-c1ccccc1)c1ccccc1 (stereo not drawn)	none
CCOc1ccc(NC(=O)c2cc(S(=O)(=O)N3CCN(c4ccccc4F)CC3)ccc2F)cc1	none
COc1ccc(NC(=O)Cn2c(=O)n(-c3ccccc3)c(=O)c3c4c(sc32)CCCC4)cc1	none
Cc1ccc(NC(=O)Cn2cnc3sc(C(=O)O)c(C)c3c2=O)cc1Cl	Cruzain Triton 0.0063µM
O=C(Nc1cccc(NC(=O)c2ccccc2Cl)c1)c1cccc(Br)c1	Cruzain noTriton 7.9µM
Cc1ccc(CCNC(=O)C(C)n2nc(C)c3c(C)n(-c4ccc(C)cc4)nc3c2=O)cc1 (stereo not drawn)	none
COc1cc(CN(C(=O)c2ccccc2)c2ccccn2)cc(OC)c1OC	none
COc1ccc(OC)c2sc(N3CCN(C(=O)CCS(=O)(=O)c4ccc(F)cc4)CC3)nc12	Cruzain noTriton inconclusive
CSc1nn(Cc2ccc(F)cc2)c(N)c1S(=O)(=O)c1ccc(Cl)cc1	none

Source: PubChem BioAssay (National Center for Advancing Translational Sciences (NCATS))
